This is an account of results in PubChem BioAssay (NCI).

Among the test systems are SR leukemia; RPMI-8226 leukemia; OVCAR-8 ovarian; OVCAR-5 ovarian; OVCAR-4 ovarian; SK-OV-3 ovarian; IGROV1 ovarian; OVCAR-3 ovarian; HS 578T breast; NCI/ADR-RES ovarian; T-47D breast; BT-549 breast; MDA-MB-435 melanoma; SW-620 colon; MCF7 breast; HCT-116 colon; HCC-2998 colon; KM12 colon.
Assay in all cases: NCI-60 one-dose screen, 48 h (100 = growth as untreated, 0 = no growth, -100 = all killed)
What all share (settings): 10 µM unless noted

Structures are written as SMILES. Compounds without any hit were thinned out: in the full panel of roughly 83,000, 20% have a hit.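 Note: values are percent growth. 100 is the growth of untreated cells, values between 100 and 0 indicate rising inhibition; between -100 and 0 indicates cell death.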 A number with no mark means an inactive call. The source made the active and inactive calls. The calls were made as follows: active = growth percent below 10; inactive = the rest.

On to `CC1(C)NCCC[C@]2(C)[C@H]3C/C(=N\O)C4[C@@H]5C[C@@](C)(CO)CC[C@]5(C)CC[C@@]4(C)[C@]3(C)CC[C@@H]12` (stereo partly specified), for which the growth in the test with SR leukemia is 81.2%; in the test with RPMI-8226 leukemia it was 111%; with OVCAR-8 ovarian it was 98.4%; in the test with OVCAR-5 ovarian it was 104%; in the test on OVCAR-4 ovarian, 99.4%; in the test on SK-OV-3 ovarian, 107%. Further, the growth with IGROV1 ovarian is 96.5%; in the test with OVCAR-3 ovarian, 109%; in the test on HS 578T breast it was 98.6%; in the test with NCI/ADR-RES ovarian, 98.1%; in the test with T-47D breast it was 85.3%; with BT-549 breast, 97.6%. The growth is 111% in the test on MDA-MB-435 melanoma; 103% in the test on SW-620 colon; 86.9% with MCF7 breast; 86.3% in the test on HCT-116 colon; 105% with HCC-2998 colon; 104% with KM12 colon.
Turning to `C#CCOC(=O)[C@@H]1CCCN1CC#C`, the growth in the test with SR leukemia was 95.5%; in the test with RPMI-8226 leukemia it was 71%; in the test on OVCAR-8 ovarian it was 90.4%; in the test on OVCAR-5 ovarian, 103%; in the test with OVCAR-4 ovarian, 91.9%; in the test with SK-OV-3 ovarian, 97.6%. Also, the growth in the test with IGROV1 ovarian is 67.3%; in the test with OVCAR-3 ovarian it was 87.3%; in the test with HS 578T breast, 74.8%; in the test with NCI/ADR-RES ovarian, 85.7%; in the test with T-47D breast, 92.6%; with BT-549 breast it was 95.2%. For the same compound, the growth in the test on MDA-MB-435 melanoma was 90.9%; in the test with MCF7 breast, 74.9%; in the test on HCT-116 colon, 81.6%; in the test with HCC-2998 colon, 96.7%; in the test on KM12 colon, 91.5%.
For the compound `Cc1ccc(S(=O)(=O)N(CC[C@@H]2C[C@H]2c2cc3ccccc3o2)S(=O)(=O)c2ccc(C)cc2)cc1`, the growth in the test with SR leukemia was 128%; in the test with RPMI-8226 leukemia, 101%; with OVCAR-8 ovarian, 96.8%; in the test with OVCAR-5 ovarian it was 98%; in the test with OVCAR-4 ovarian, 76.8%; in the test on SK-OV-3 ovarian, 101%. Also, the growth is 101% in the test with IGROV1 ovarian; 108% with OVCAR-3 ovarian; 98.6% in the test on HS 578T breast; 94% with NCI/ADR-RES ovarian; 78.3% in the test with T-47D breast; 98% in the test with BT-549 breast. Besides, the growth with MDA-MB-435 melanoma is 104%; with SW-620 colon it was 95.2%; in the test with HCT-116 colon, 92.5%; in the test on HCC-2998 colon, 100%; with KM12 colon, 103%.
Consider `COc1ccc(N2C(=O)c3cc(Cl)ccc3NC2SCc2ccccc2)cc1` (stereo unspecified), for which the growth was 103% in the test with SR leukemia; 107% with RPMI-8226 leukemia; 94.8% in the test with OVCAR-8 ovarian; 102% with OVCAR-5 ovarian; 94.7% in the test with OVCAR-4 ovarian; 101% in the test on SK-OV-3 ovarian. Besides, the growth with IGROV1 ovarian was 99.5%; with OVCAR-3 ovarian, 105%; in the test on HS 578T breast, 106%; in the test with NCI/ADR-RES ovarian, 99.1%; in the test with T-47D breast, 88.1%; in the test on BT-549 breast, 97.5%. Moreover, the growth was 94.5% with MDA-MB-435 melanoma; 85.4% in the test with MCF7 breast; 73.8% in the test on HCT-116 colon; 106% in the test on HCC-2998 colon; 96.9% with KM12 colon.
Consider `Nc1nc(N)c2c(n1)NC(c1ccc(Cl)cc1)CC(c1ccc(Nc3nc(NCCO)nc(N4CCOCC4)n3)cc1)=N2` (stereo unspecified), for which the growth in the test on SR leukemia was 8.95% (active); in the test on RPMI-8226 leukemia, 38.9%; with OVCAR-8 ovarian it was 72%; in the test on OVCAR-5 ovarian, 96.7%; in the test on OVCAR-4 ovarian, 93.8%; with SK-OV-3 ovarian, 103%. In addition, the growth in the test on IGROV1 ovarian was 78.8%; in the test on OVCAR-3 ovarian it was 73.2%; in the test with HS 578T breast, 65.9%; in the test with NCI/ADR-RES ovarian, 97.3%; in the test on T-47D breast, 74.8%; in the test on BT-549 breast, 71%. Further, the growth in the test on MDA-MB-435 melanoma is 81.7%; in the test on SW-620 colon it was 79.4%; in the test on HCT-116 colon, 57.3%; with HCC-2998 colon it was 108%; in the test on KM12 colon, 65.3%.
Regarding `Cc1c(Cl)cccc1S(=O)(=O)Nc1ccc2c(c1)C(=O)N(C1CCC(=O)NC1=O)C2=O` (stereo unspecified), the growth with SR leukemia is 97.1%; in the test on RPMI-8226 leukemia, 84.5%; in the test on OVCAR-8 ovarian, 47.8%; in the test on OVCAR-5 ovarian it was 97.3%; in the test with OVCAR-4 ovarian, 69.1%; with SK-OV-3 ovarian, 106%. Also, the growth was 64.1% in the test with IGROV1 ovarian; 105% in the test on OVCAR-3 ovarian; 67.3% in the test on HS 578T breast; 73.3% in the test with NCI/ADR-RES ovarian; 44% in the test with T-47D breast; 63.9% with BT-549 breast. Also, the growth in the test on MDA-MB-435 melanoma was 96.2%; with SW-620 colon, 44.8%; in the test with HCT-116 colon, 107%; with HCC-2998 colon it was 67.9%; in the test on KM12 colon, 92.2%.
In the case of `O=C(c1ccc(O)cc1)[C@@H]1CN[C@@]2(C(=O)Nc3ccccc32)[C@H]1c1ccc(F)cc1`, the growth in the test on SR leukemia was 87.5%; in the test on RPMI-8226 leukemia, 95.4%; in the test on OVCAR-8 ovarian, 99.2%; with OVCAR-5 ovarian, 104%; in the test on OVCAR-4 ovarian, 102%; with SK-OV-3 ovarian, 115%. The growth with IGROV1 ovarian is 95.3%; in the test on OVCAR-3 ovarian, 117%; in the test on HS 578T breast, 110%; with NCI/ADR-RES ovarian, 99.2%; in the test on T-47D breast it was 99.3%; in the test with BT-549 breast, 79.7%. Besides, the growth in the test on MDA-MB-435 melanoma is 107%; with MCF7 breast it was 99%; in the test with HCT-116 colon, 104%; with HCC-2998 colon, 113%; with KM12 colon it was 102%.
As for `COc1ccc(C2CC(c3ccc(Nc4nc(NCCO)nc(N5CCOCC5)n4)cc3)=Nc3c(N)nc(N)nc3N2)cc1` (stereo unspecified), the growth in the test with SR leukemia is 105%; in the test with RPMI-8226 leukemia, 108%; with OVCAR-8 ovarian, 99.8%; in the test with OVCAR-5 ovarian, 109%; with OVCAR-4 ovarian, 104%; in the test on SK-OV-3 ovarian, 109%. In addition, the growth is 105% with IGROV1 ovarian; 101% in the test on OVCAR-3 ovarian; 91.6% in the test on HS 578T breast; 107% in the test with NCI/ADR-RES ovarian; 90.5% with T-47D breast; 99.2% in the test with BT-549 breast. Moreover, the growth in the test with MDA-MB-435 melanoma is 108%; in the test on MCF7 breast it was 86.2%; in the test with HCT-116 colon, 100%; in the test on HCC-2998 colon, 105%; in the test on KM12 colon, 89%.
For `CCn1c(SCC(=O)Nc2cccc(C(=O)/C=C/c3ccc(C)cc3)c2)nc2ccccc2c1=O`, the growth in the test with SR leukemia is 56.4%; with RPMI-8226 leukemia it was 7.2% (active); with OVCAR-8 ovarian, 90.9%; with OVCAR-5 ovarian, 97.6%; in the test with OVCAR-4 ovarian, 80%; in the test on SK-OV-3 ovarian it was 110%. Besides, the growth with IGROV1 ovarian is 77.1%; with OVCAR-3 ovarian, 43.9%; in the test with HS 578T breast it was 101%; in the test with NCI/ADR-RES ovarian, 91%; in the test on T-47D breast it was 70.7%; with BT-549 breast, 93.3%. Besides, the growth in the test with MDA-MB-435 melanoma is 75.4%; with SW-620 colon, 51.4%; with HCT-116 colon, 10.8%; in the test on HCC-2998 colon it was 78.7%; with KM12 colon, 77.4%.
As to `O=C(Nc1cccc(C(F)(F)F)c1)c1cc(-c2ccc(F)cc2F)ccc1O`, the growth in the test on SR leukemia is 24%; with RPMI-8226 leukemia it was -10.3% (active); in the test with OVCAR-8 ovarian, 11.5%; in the test with OVCAR-5 ovarian, 9.98% (active); in the test on OVCAR-4 ovarian, 12.4%; with SK-OV-3 ovarian, -0.0407% (active). The growth in the test on IGROV1 ovarian is 10.4%; with OVCAR-3 ovarian, 9.88% (active); in the test on HS 578T breast, -5.22% (active); in the test on NCI/ADR-RES ovarian, 4.03% (active); in the test with T-47D breast it was 2.56% (active); with BT-549 breast, 1.83% (active). Moreover, the growth is 4.23% (active) with MDA-MB-435 melanoma; 10.8% with SW-620 colon; 3.8% (active) in the test on HCT-116 colon; 15.2% in the test on HCC-2998 colon; 3.77% (active) with KM12 colon.
